Entries with a potency or affinity are not part of this list. Values without a mark were called inactive.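 Rule for the calls: active = cell killing with a fitted half-effect concentration at or below twice the top valid dose; inconclusive = flat curve with 30 to 70 percent drop, or poor fit; inactive = the rest.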
Experiment: HEK293T cell cytotoxicity, dose response, cytotoxicity control, ATP luminescence, cherry-pick, set 6 (AID 1053126);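 note: 0% = neutral control wells and -100% = mitoxantrone 10 µM positive control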
Details: HEK293T viability, CellTiter-Glo ATP luminescence, 72 h; series mostly up to 26 µM; activity change, negative = cytotoxicity: at the top concentration

SMILES | activity change, negative = cytotoxicity
CC12CC(c3ccccc3O1)C(C(=O)OCc1ccccc1)C(=O)N2 (stereo not drawn) | -5.13%
Nc1ccc2ccc3cccc[n+]3c2c1 | -7.98%
CC(C)OP(=O)(O)NC(=O)c1ccccc1 | -13.2%

Reference: PubChem BioAssay AID1053126 (Broad Institute, 2014)
